Measured values reported in PubChem BioAssay AID1159580 (chemical genetic matrix, 2015).
Among all 5,500 compounds or so, about 2,000 (36%) were called active. Not shown: some 18% with an inconclusive outcome. The list shows a part of the results. A number with no mark means an inactive call. Rule as the data show it: active = normalized growth mostly below about 0.91 (no sharp cut-off); inconclusive = no clear call, values can overlap the other calls; inactive = mostly above about 0.92.

Experiment: chemical genetic growth profiling, strain panel (AID 1159580);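 also: tested at 20 µM; growth read once vehicle control cultures reached saturation at 30 °C; 1 = growth at the plate median or of vehicle wells; lower values mean less growth of the strain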
Details: growth OD

Which normalized growth (S. cerevisiae deletion strains, locus YKL009W, strain mrt4, active compounds read low) does the source give for `CCOc1cccc(C(=O)c2ccc(O)c(O)c2O)c1` here?
The normalized growth was 0.914.

What about the normalized growth (S. cerevisiae deletion strains, locus YKL068W, active compounds read low) of the same compound?
Its normalized growth is 0.972.

And the normalized growth (S. cerevisiae deletion strains, locus YKL085W, strain MDH1 (second series), active compounds read low)?
Its normalized growth is 0.955.

And the normalized growth (S. cerevisiae deletion strains, locus YKL085W, strain MDH1, active compounds read low)?
The normalized growth was 0.955.

What about the normalized growth (S. cerevisiae deletion strains, locus YKL160W, strain elf1, active compounds read low) of the same compound?
The normalized growth was 0.93.

And the normalized growth (S. cerevisiae deletion strains, locus YKR001C, strain vps1, active compounds read low)?
Its normalized growth is 0.811 (active).

And the normalized growth (S. cerevisiae deletion strains, locus YKR026C, strain gcn3, active compounds read low)?
The normalized growth was 0.956.

What about the normalized growth (S. cerevisiae deletion strains, locus YKR091W, strain srl3, active compounds read low) of the same compound?
Its normalized growth is 0.966.

What about the normalized growth (S. cerevisiae deletion strains, locus YLL001W, strain dnm1, active compounds read low) of the same compound?
The normalized growth was 0.945.

What about the normalized growth (S. cerevisiae deletion strains, locus YLL026W, active compounds read low) of the same compound?
The normalized growth was 0.936.

What about the normalized growth (S. cerevisiae deletion strains, locus YLL041C, strain sdh2, active compounds read low) of the same compound?
The normalized growth was 0.939.

What about the normalized growth (S. cerevisiae deletion strains, locus YLR027C, strain aat2, active compounds read low) of the same compound?
Its normalized growth is 0.905 (active).

What about the normalized growth (S. cerevisiae deletion strains, locus YLR039C, strain RIC1, active compounds read low) of the same compound?
Its normalized growth is 0.521 (active).

What about the normalized growth (S. cerevisiae deletion strains, locus YLR058C, strain SHM2, active compounds read low) of the same compound?
Its normalized growth is 0.524 (active).

What about the normalized growth (S. cerevisiae deletion strains, locus YLR102C, strain apc9, active compounds read low) of the same compound?
The normalized growth was 0.996.

What about the normalized growth (S. cerevisiae deletion strains, locus YLR113W, strain HOG1, active compounds read low) of the same compound?
Its normalized growth is 1.05.

What about the normalized growth (S. cerevisiae deletion strains, locus YLR221C, strain rsa3, active compounds read low) of the same compound?
The normalized growth was 0.87 (active).

What about the normalized growth (S. cerevisiae deletion strains, locus YLR258W, strain gsy2, active compounds read low) of the same compound?
Its normalized growth is 0.899 (active).

And the normalized growth (S. cerevisiae deletion strains, locus YLR262C, strain YPT6 (second series), active compounds read low)?
Its normalized growth is 0.627 (active).

What about the normalized growth (S. cerevisiae deletion strains, locus YLR268W, strain sec22, active compounds read low) of the same compound?
The normalized growth was 0.72 (active).

What about the normalized growth (S. cerevisiae deletion strains, locus YLR320W, strain mms22, active compounds read low) of the same compound?
The normalized growth was 0.806 (active).

And the normalized growth (S. cerevisiae deletion strains, locus YLR330W, strain CHS5, active compounds read low)?
Its normalized growth is 0.804 (active).

What about the normalized growth (S. cerevisiae deletion strains, locus YLR342W, strain FKS1 (second series), active compounds read low) of the same compound?
The normalized growth was 0.633 (active).

What about the normalized growth (S. cerevisiae deletion strains, locus YLR342W, strain FKS1, active compounds read low) of the same compound?
Its normalized growth is 0.903 (active).

And the normalized growth (S. cerevisiae deletion strains, locus YLR357W, strain rsc2, active compounds read low)?
The normalized growth was 0.706 (active).

And the normalized growth (S. cerevisiae deletion strains, locus YLR370C, strain arc18, active compounds read low)?
Its normalized growth is 0.939.

And the normalized growth (S. cerevisiae deletion strains, locus YLR371W, strain rom2, active compounds read low)?
Its normalized growth is 0.737 (active).

And the normalized growth (S. cerevisiae deletion strains, locus YLR384C, strain iki3, active compounds read low)?
Its normalized growth is 0.938.

What about the normalized growth (S. cerevisiae deletion strains, locus YLR418C, strain cdc73, active compounds read low) of the same compound?
The normalized growth was 0.563 (active).

What about the normalized growth (S. cerevisiae deletion strains, locus YML016C, strain PPZ1, active compounds read low) of the same compound?
Its normalized growth is 0.71 (active).

And the normalized growth (S. cerevisiae deletion strains, locus YML032C, strain rad52, active compounds read low)?
The normalized growth was 0.942.

What about the normalized growth (S. cerevisiae deletion strains, locus YML120C, strain ndi1, active compounds read low) of the same compound?
The normalized growth was 0.765 (active).

What about the normalized growth (S. cerevisiae deletion strains, locus YML124C, strain tub3, active compounds read low) of the same compound?
Its normalized growth is 0.948.

What about the normalized growth (S. cerevisiae deletion strains, locus YMR058W, strain fet3, active compounds read low) of the same compound?
Its normalized growth is 0.283 (active).

And the normalized growth (S. cerevisiae deletion strains, locus YMR078C, strain ctf18, active compounds read low)?
The normalized growth was 0.966.

What about the normalized growth (S. cerevisiae deletion strains, locus YMR125W, strain sto1, active compounds read low) of the same compound?
The normalized growth was 0.976.

What about the normalized growth (S. cerevisiae deletion strains, locus YMR129W, active compounds read low) of the same compound?
The normalized growth was 0.95.

What about the normalized growth (S. cerevisiae deletion strains, locus YMR205C, strain PFK2, active compounds read low) of the same compound?
The normalized growth was 0.74 (active).

What about the normalized growth (S. cerevisiae deletion strains, locus YMR223W, strain ubp8, active compounds read low) of the same compound?
Its normalized growth is 0.844 (active).

And the normalized growth (S. cerevisiae deletion strains, locus YMR231W, strain pep5, active compounds read low)?
Its normalized growth is 0.826 (active).

And the normalized growth (S. cerevisiae deletion strains, locus YMR263W, strain SAP30, active compounds read low)?
Its normalized growth is 0.854 (active).

What about the normalized growth (S. cerevisiae deletion strains, locus YMR307W, strain GAS1, active compounds read low) of the same compound?
Its normalized growth is 0.698.

What about the normalized growth (S. cerevisiae deletion strains, locus YNL067W, strain RPL9B, active compounds read low) of the same compound?
Its normalized growth is 0.841 (active).

What about the normalized growth (S. cerevisiae deletion strains, locus YNL071W, strain lat1, active compounds read low) of the same compound?
Its normalized growth is 0.889 (active).

And the normalized growth (S. cerevisiae deletion strains, locus YNL153C, strain GIM3, active compounds read low)?
The normalized growth was 0.747 (active).

What about the normalized growth (S. cerevisiae deletion strains, locus YNL183C, strain NPR1, active compounds read low) of the same compound?
The normalized growth was 0.98.

And the normalized growth (S. cerevisiae deletion strains, locus YNL209W, strain ssb2, active compounds read low)?
Its normalized growth is 0.752 (active).

What about the normalized growth (S. cerevisiae deletion strains, locus YNL233W, strain BNI4, active compounds read low) of the same compound?
The normalized growth was 0.781 (active).

What about the normalized growth (S. cerevisiae deletion strains, locus YNL248C, strain rpa49, active compounds read low) of the same compound?
The normalized growth was 0.95.

What about the normalized growth (S. cerevisiae deletion strains, locus YNL250W, strain rad50, active compounds read low) of the same compound?
The normalized growth was 0.937.

What about the normalized growth (S. cerevisiae deletion strains, locus YNL271C, strain bni1, active compounds read low) of the same compound?
The normalized growth was 0.886 (active).

And the normalized growth (S. cerevisiae deletion strains, locus YNL298W, strain CLA4, active compounds read low)?
The normalized growth was 0.931.

And the normalized growth (S. cerevisiae deletion strains, locus YNL307C, strain MCK1, active compounds read low)?
Its normalized growth is 0.907.

And the normalized growth (S. cerevisiae deletion strains, locus YNL322C, strain KRE1 (second series), active compounds read low)?
Its normalized growth is 0.965.

What about the normalized growth (S. cerevisiae deletion strains, locus YNR049C, strain mso1, active compounds read low) of the same compound?
Its normalized growth is 0.961.

What about the normalized growth (S. cerevisiae deletion strains, locus YNR052C, strain pop2, active compounds read low) of the same compound?
Its normalized growth is 0.739 (active).

And the normalized growth (S. cerevisiae deletion strains, locus YOL006C, strain TOP1, active compounds read low)?
Its normalized growth is 0.398 (active).

And the normalized growth (S. cerevisiae deletion strains, locus YOL012C, strain htz1)?
The normalized growth was 0.288.

What about the normalized growth (S. cerevisiae deletion strains, locus YOL147C, strain pex11, active compounds read low) of the same compound?
Its normalized growth is 0.823 (active).

And the normalized growth (S. cerevisiae deletion strains, locus YOR001W, strain rrp6, active compounds read low)?
Its normalized growth is 0.87 (active).

What about the normalized growth (S. cerevisiae deletion strains, locus YOR061W, strain CKA2, active compounds read low) of the same compound?
The normalized growth was 0.788 (active).

And the normalized growth (S. cerevisiae deletion strains, locus YOR069W, strain VPS5, active compounds read low)?
Its normalized growth is 0.808 (active).

What about the normalized growth (S. cerevisiae deletion strains, locus YOR070C, strain gyp1, active compounds read low) of the same compound?
The normalized growth was 0.925 (active).

And the normalized growth (S. cerevisiae deletion strains, locus YOR080W, strain dia2, active compounds read low)?
Its normalized growth is 0.961.

And the normalized growth (S. cerevisiae deletion strains, locus YOR083W, strain WHI5, active compounds read low)?
The normalized growth was 0.894.

And the normalized growth (S. cerevisiae deletion strains, locus YOR106W, strain vam3, active compounds read low)?
The normalized growth was 0.639 (active).

What about the normalized growth (S. cerevisiae deletion strains, locus YOR136W, strain idh2, active compounds read low) of the same compound?
The normalized growth was 0.93.

And the normalized growth (S. cerevisiae deletion strains, locus YOR144C, strain elg1, active compounds read low)?
Its normalized growth is 0.816 (active).

What about the normalized growth (S. cerevisiae deletion strains, locus YOR184W, strain ser1, active compounds read low) of the same compound?
The normalized growth was 0.812 (active).

And the normalized growth (S. cerevisiae deletion strains, locus YOR231W, strain MKK1, active compounds read low)?
Its normalized growth is 1.

And the normalized growth (S. cerevisiae deletion strains, locus YOR265W, strain rbl2, active compounds read low)?
The normalized growth was 0.923 (active).

And the normalized growth (S. cerevisiae deletion strains, locus YOR270C, strain vph1, active compounds read low)?
Its normalized growth is 0.637 (active).

What about the normalized growth (S. cerevisiae deletion strains, locus YOR290C, strain snf2, active compounds read low) of the same compound?
Its normalized growth is 0.64 (active).

What about the normalized growth (S. cerevisiae deletion strains, locus YOR316C, strain cot1, active compounds read low) of the same compound?
The normalized growth was 0.962.

And the normalized growth (S. cerevisiae deletion strains, locus YPL051W, strain arl3, active compounds read low)?
Its normalized growth is 0.767 (active).

And the normalized growth (S. cerevisiae deletion strains, locus YPL078C, strain atp4, active compounds read low)?
The normalized growth was 0.931.

And the normalized growth (S. cerevisiae deletion strains, locus YPL106C, strain sse1, active compounds read low)?
The normalized growth was 0.823 (active).

And the normalized growth (S. cerevisiae deletion strains, locus YPL240C, strain hsp82, active compounds read low)?
Its normalized growth is 0.954.

And the normalized growth (S. cerevisiae deletion strains, locus YPL241C, strain CIN2, active compounds read low)?
Its normalized growth is 0.926 (active).

And the normalized growth (S. cerevisiae deletion strains, locus YPL256C, strain CLN2, active compounds read low)?
The normalized growth was 1.07.

And the normalized growth (S. cerevisiae deletion strains, locus YPR119W, strain clb2, active compounds read low)?
The normalized growth was 0.982.

And the normalized growth (S. cerevisiae deletion strains, locus YPR141C, strain kar3, active compounds read low)?
Its normalized growth is 0.963.

What about the normalized growth (S. cerevisiae deletion strains, locus YPR163C, strain tif3, active compounds read low) of the same compound?
The normalized growth was 0.936.

And the normalized growth (S. cerevisiae deletion strains, locus YPR167C, strain met16, active compounds read low)?
The normalized growth was 0.84 (active).

And the normalized growth (S. cerevisiae deletion strains, strain wtn01, active compounds read low)?
The normalized growth was 0.799 (active).

What about the normalized growth (S. cerevisiae strains, strain wild type, active compounds read low) of the same compound?
Its normalized growth is 0.635 (active).
